Test results taken from PubChem BioAssay (NCATS).
Active and inactive are the calls of the source. The rule behind the calls is not given here.

Key:
[1] = Immunotoxin (HA22) sensitization/mitigation study. Vehicle arm (PBS) (AID 1159510)
[2] = Immunotoxin (SS1P) sensitization/mitigation study. Vehicle arm (DMEM) (AID 1159513)
Potency is the fitted concentration of half-maximal effect.

C=C1C(=CC=C2CCC[C@]3(C)[C@@H]([C@H](C)C=C[C@H](C)C(C)C)CC[C@@H]23)C[C@@H](O)C[C@@H]1O
Potency [1]: 20.9 µM (active) | Potency [2]: inactive

COc1ccc(-c2ccc3c(N4CCOC[C@H]4C)nc(N4CCOC[C@H]4C)nc3n2)cc1CO
Potency [1]: 0.469 µM (active) | Potency [2]: 0.0105 µM (active)

COc1cccc2c1CCCC2CCCN1CCN(C2CCCCC2)CC1 (configuration not stated)
Potency [1]: 16.6 µM (active) | Potency [2]: 7.43 µM (active)

CS(=O)(=O)c1ccc(C(=O)Nc2ccc(Cl)c(-c3ccccn3)c2)c(Cl)c1
Potency [1]: inactive | Potency [2]: inactive

CCN1CCN(Cc2ccc(-c3cc4c(N[C@H](C)c5ccccc5)ncnc4[nH]3)cc2)CC1
Potency [1]: 16.6 µM (active) | Potency [2]: 23.5 µM (active)

O=c1cc(N2CCOCC2)oc2c(-c3cccc4c3sc3ccccc34)cccc12
Potency [1]: 16.6 µM (active) | Potency [2]: 29.6 µM (active)

COc1cc2nc(N3CCCN(C)CC3)nc(NC3CCN(Cc4ccccc4)CC3)c2cc1OC
Potency [1]: 2.09 µM (active) | Potency [2]: 13.2 µM (active)

CC(=O)OCCN1C(=O)c2c(C)nc3ccc(S(=O)(=O)N4CCOCC4)cc3c2C1=O
Potency [1]: inactive | Potency [2]: inactive

Cc1ccnc(NS(=O)(=O)c2ccc(NC(=O)Nc3ccc(S(=O)(=O)Nc4nccc(C)n4)cc3)cc2)n1
Potency [1]: 16.6 µM (active) | Potency [2]: 18.7 µM (active)

O=C(O)CCC1CCC(c2cc(F)ccc2F)(S(=O)(=O)c2ccc(Cl)cc2)CC1 (configuration not stated)
Potency [1]: inactive | Potency [2]: inactive

COc1ccccc1-c1cccc(-c2c(O)c3cc(C#N)c(Cl)cc3[nH]c2=O)c1
Potency [1]: inactive | Potency [2]: inactive
